Records with an inconclusive call do not appear. Values without a mark were called inactive. The call rests on the fitted dose curve; in most records, active means well fitted curve in the direction sought with a large enough effect (not every such curve was filed as active); inconclusive means small, poorly fitted or top-dose-only effect, or effect the other way, or another doubt; inactive means no such curve, though single readings can be large or run the other way.
test: Cell viability assay for measurement of the protective activity of small molecules against cell death caused by Zika virus infection in human neural progenitor cells (hNPCs); details: hNPC ZIKV-induced death protection, ATP luminescence, 72 h; series mostly up to 46.1 µM; protection, negative = more death: at the top concentration;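 further: 0% = ZIKV-infected cells without compound and 100% = uninfected cells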
Method in brief: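 Luminescent ATP content after 72 h ZIKV infection (2 FFU/cell) of hNPCs, compounds added 1 h before virus. Protection expressed as percent inhibition of the infection-induced drop in cell viability.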

Going from `O[C@@H](COc1cccc2ncccc12)CN1CCN(C2c3ccccc3[C@@H]3[C@H](c4ccccc42)C3(F)F)CC1` (some centres not stated) to `Cc1nc(N)sc1-c1ccnc(Nc2ccc(N3CCOCC3)cc2)n1`, the “protection, negative = more death” value rises from -81.6% to -31.2%.

Going from `OCc1ccc(-c2ccc(-c3ccc(CO)s3)o2)s1` to `O=C1C[C@@H](c2ccc(O)cc2)Oc2cc(O)cc(O)c21`, the “protection, negative = more death” value rises from -81.6% to -22.1%.

First: O=C(c1ccccc1)c1ccc2n1CCC2C(=O)O (configuration not stated)
Second: Cc1cccc(/C=C/c2ccccc2)n1
The “protection, negative = more death” value of the first is higher: -6.75% for the first, -15.4% for the second.

First: COc1cc2nc(N3CCN(C(=O)C4CCCO4)CC3)nc(N)c2cc1OC (configuration not stated)
Second: C[C@@H]1CCN(C(=O)CC#N)C[C@H]1N(C)c1ncnc2[nH]ccc12
The “protection, negative = more death” value of the first is lower: 5.27% for the first, 8.69% for the second.

Compared with `Cc1cccc(C#Cc2ccccc2)n1`, `COc1ccc(NC(=O)/C=C/c2ccc(Cl)cc2)cc1` is lower in “protection, negative = more death” value: 6.09% for the first, -28.4% for the second.

Going from `CCC(C)SSc1ncc[nH]1` (configuration not stated) to `C[C@@H](N)c1ccc(C(=O)Nc2ccnc3[nH]ccc23)cc1`, the “protection, negative = more death” value rises from -78% to -39.7%.

Compared with `CC(=NNC(=S)N1CCC1)c1ccccn1`, `NC(N)=NN=C(/C=C/c1ccc([N+](=O)[O-])o1)/C=C/c1ccc([N+](=O)[O-])o1` is lower in “protection, negative = more death” value: -76.1% for the first, -84% for the second.

With `O=C(Oc1ccccc1)c1cccc(C(=O)Oc2ccccc2)c1` the “protection, negative = more death” value was -16.5% [at 96.3 µM].

Compared with `CC(C)(C)OC(=O)CN(Cc1ccc(Cl)cc1)Cc1ccc([N+](=O)[O-])s1`, `CC(C)(C)COc1ccc(-n2cc(C(=O)O)cn2)cc1C#N` is higher in “protection, negative = more death” value: -60.6% [at 88.3 µM] for the first, -36.5% [at 88.3 µM] for the second.
